The target of assay [1] is Progesterone receptor (Homo sapiens) (UniProt P06401). Description: qHTS assay to identify small molecule agonists of the progesterone receptor (PR) signaling pathway (AID 1346784; calls by dose curve; also: nearly all actives have a fitted effect of over 30% in size). Conditions: PR-UAS-bla HEK293T, beta-lactamase FRET ratio, 16 h; series mostly up to 92.4 µM. In short, it runs like this: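 Cells (PR-UAS-bla HEK 293T, GripTite) were plated in assay medium containing 2% charcoal-stripped FBS and incubated 6 hr. Test compounds in DMSO were added for 16 hr at 37C. FRET substrate was then loaded for 2 hr at room temperature before fluorescence reading.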
A general note: Quantitative high-throughput screening tests each substance at several concentrations.

The target is the same in assay [2]. Description: qHTS assay to identify small molecule antagonists of the progesterone receptor (PR) signaling pathway (AID 1346795; active = well fitted inhibition curve with a large enough effect in the signal ratio in the repeat runs, not every such curve was filed as active; the % refers to the signal ratio; also: potency is read from the fitted curve at half-maximal effect). The settings on record: PR-UAS-bla HEK293T, beta-lactamase FRET ratio, 16 h; series mostly up to 92.4 µM. In a few lines:
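Antagonist mode: compounds tested against 1 nM (final) promegestone stimulation in HEK293T cells expressing PR-UAS-bla reporter, 16 hr at 37C, 5% CO2; beta-lactamase activity detected via B/G FRET substrate after 2 hr at room temperature.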

A short description of assay [3]: qHTS assay to identify small molecule antagonists of the progesterone receptor (PR) signaling pathway - cell viability counter screen (AID 1346798). Also: nearly all actives have a fitted effect of over 50% in size. Conditions: PR-UAS-bla HEK293T viability, CellTiter-Glo luminescence, 16 h; series mostly up to 92.4 µM. In a few lines: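 Counter screen for cytotoxicity: viability of PR-UAS-bla HEK293T cells was measured with CellTiter-Glo luminescence following 16 hr compound exposure in the presence of R5020.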

Assay [4] can be described thus: qHTS assay to identify small molecule agonists of the progesterone receptor (PR) signaling pathway - cell viability counter screen (AID 1346799; calls by dose curve; also: nearly all actives have a fitted effect of over 45% in size). Conditions: PR-UAS-bla HEK293T viability, CellTiter-Glo luminescence, 16 h; series mostly up to 92.4 µM. In a few lines: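 Cells (PR-UAS-bla HEK293T) are plated at 3,000/well in 2% charcoal-stripped FBS medium, rested 6 hr, dosed and incubated 16 hr at 37C. CellTiter-Glo is then added and luminescence measured after 30 min at room temperature.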

Assay [5] is described as follows: qHTS assay to identify small molecule antagonists of the TGF-beta/Smad signaling pathway - cell viability counter screen (AID 1346824). Also: nearly all actives have a fitted effect of over 50% in size. Conditions: SBE-bla HEK293T viability, CellTiter-Glo luminescence; series mostly up to 76.8 µM. In short, it runs like this: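 SBE-bla HEK 293T cells, incubated overnight, then compound plus 0.25 ng/mL TGF-beta1 (stock added) for 5 hr at 37 C. Viability was read in the same wells by CellTiter-Glo luminescence after 30 min at room temperature.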

Assay [6] is described as follows: qHTS assay to identify small molecule agonists of the TGF-beta/Smad signaling pathway - cell viability counter screen (AID 1346829). Also: top concentration of the series differs between compounds; nearly all actives have a fitted effect of over 45% in size. The settings on record: SBE-bla HEK293T viability, CellTiter-Glo luminescence, 5 h; series mostly up to 76.8 µM. In short, it runs like this:
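Compound-treated SBE-bla HEK 293T cells (5 hr, 37 C) were assessed for viability with CellTiter-Glo in parallel with the reporter read.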

Assay [7] can be described thus: qHTS assay to identify small molecule agonists of the TGF-beta/Smad signaling pathway (AID 1346859; active = well fitted activation curve with a large enough effect in the signal ratio in the repeat runs, not every such curve was filed as active; the % refers to the signal ratio). Conditions: SBE-bla HEK293T, TGF-beta/Smad beta-lactamase reporter, 5 h; series mostly up to 76.8 µM. In short, it runs like this:
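Reporter line: HEK 293T with stably integrated SBE-controlled beta-lactamase. Compound exposure lasts 5 hr at 37 C and 5% CO2; substrate loading follows for 2 hr at room temperature, with emission read at 460 and 530 nm.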

For assay [8], the target named is Thyrotropin-releasing hormone receptor (Homo sapiens) (UniProt P34981). The experiment in a line: qHTS assay to identify small molecule antagonists of the thyrotropin-releasing hormone receptor (TRHR) signaling pathway (AID 1346877; active = well fitted inhibition curve with a large enough effect in the repeat runs, not every such curve was filed as active). Conditions: TRHR-HEK293, TRH-induced calcium fluorescence, antagonist mode; series mostly up to 51.3 µM. In a few lines: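 Intracellular calcium fluorescence, read kinetically every second over 3 min, reports TRH-evoked signalling in HEK293 cells carrying TRHR. Test compounds were added 5 min ahead of a 1 nM TRH challenge.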

Assay [9] shares this target. The experiment in a line: qHTS assay to identify small molecule agonists of the thyrotropin-releasing hormone receptor (TRHR) signaling pathway (AID 1346891; calls by dose curve;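 also: HEK293 cells expressing TRHR with calcium dye readout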). Conditions: TRHR-HEK293 calcium fluorescence, agonist mode; series mostly up to 57.6 µM. In short, it runs like this: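 Cells: TRHR-Hek293, seeded and incubated 18 h. Dye loading: 2 h at 37 °C. Compound added from DMSO stock by pin tool. Read-out: kinetic calcium fluorescence over 3 min.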

Assay [10] can be described thus: Human pregnane X receptor (PXR) small molecule agonists, qHTS cell viability counter screen (AID 1346977). Also: nearly all actives have a fitted effect of over 50% in size. Conditions: PXR-Luc HepG2 viability, CellTiter-Fluor, 24 h; series mostly up to 92.4 µM. In short, it runs like this: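 Cytotoxicity counter screen run in the same wells as the PXR luciferase assay, using PXR-Luc HepG2 cells in charcoal-stripped serum medium. Viability: CellTiter-Fluor fluorescence after 24hr compound treatment.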

A short description of assay [11]: Caspase-3/7 induction in HepG2 cells by small molecules, qHTS assay (AID 1346978). Also: nearly all actives have a fitted effect of over 15% in size. The settings on record: HepG2 caspase-3/7 activation, Caspase-Glo luminescence, 17 h; series mostly up to 92.4 µM. In a few lines:
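Wild-type HepG2 cells, 2,000/well, settled 5 hr at 37 C and 5% CO2, then compound-treated for 17 hr; caspase-3/7 activity read by luminescent Caspase-Glo 3/7 after 30 min at room temperature.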

The nature of assay [12]: Caspase-3/7 induction in CHO-K1 cells by small molecules, qHTS cell viability counter screen (AID 1346979). Also: nearly all actives have a fitted effect of over 35% in size. Conditions: CellTiter-Fluor fluorescence, 17 h; series mostly up to 92.4 µM. In a few lines: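 Cytotoxicity counter screen run in parallel with the caspase-3/7 assay: CHO-K1 cells, 16hr compound treatment at 37C, then CellTiter-Fluor for 1hr before fluorescence reading.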

The nature of assay [13]: Caspase-3/7 induction in CHO-K1 cells by small molecules, qHTS assay (AID 1346980). Also: nearly all actives have a fitted effect of over 15% in size. The settings on record: CHO-K1 caspase-3/7 induction, Caspase-Glo luminescence, 17 h; series mostly up to 92.4 µM. In short, it runs like this:
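Wild-type CHO-K1 cells exposed to compounds for 17hr at 37 C, 5% CO2. Caspase-3/7 activity then measured by Caspase-Glo 3/7 luminescence after 30min at room temperature.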

Assay [14] has as its target Nuclear receptor subfamily 1 group I member 2 (Homo sapiens) (UniProt O75469). Description: Human pregnane X receptor (PXR) small molecule agonists, qHTS assay (AID 1346982). Also: nearly all actives have a fitted effect of over 35% in size. Also: potency is read from the fitted curve at half-maximal effect. The settings on record: PXR-Luc HepG2, CYP3A4 luciferase reporter, 24 h; series mostly up to 92.4 µM. In short, it runs like this:
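Luciferase signal from ONE-Glo (30 min, room temperature) measured activation of hPXR-driven CYP3A4 reporter expression in PXR-Luc HepG2 cells treated with compounds for 24 hr at 37 C.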

The target of assay [15] is Acetylcholinesterase (Homo sapiens) (UniProt P22303). The experiment in a line: Acetylcholinesterase (AChE) small molecule antagonists: colormetric cell-based qHTS assay (AID 1347395; calls by dose curve; also: nearly all actives have a fitted effect of over 30% in size; also: potency is read from the fitted curve at half-maximal effect). Conditions: SH-SY5Y cells AChE activity, colorimetric (Ellman); series mostly up to 115 µM. In a few lines:
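Cells (SH-SY5Y, 2,000 per well) are seeded and left overnight at 37 C. Compound is added for 30 min, then DTNB and acetylthiocholine for a further 90 min at 37 C before absorbance-based thiocholine detection.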

Assay [16] has the same target. The experiment in a line: Acetylcholinesterase (AChE) small molecule antagonists: enzyme-based qHTS assay (AID 1347397; calls by dose curve; also: nearly all actives have a fitted effect of over 55% in size; also: potency is read from the fitted curve at half-maximal effect). The settings on record: Potency: AChE enzyme activity inhibition; series mostly up to 115 µM. In short, it runs like this: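 Recombinant human AChE (50 mU/mL) preincubated with compound 30 min at room temperature; acetylthiocholine plus DTNB then added, and thiocholine formation read colorimetrically after 10 min at room temperature. DMSO served as vehicle control.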

The nature of assay [17]: Caspase-3/7 induction in HepG2 cells by small molecules, qHTS cell viability counter screen (AID 1346981). Also: nearly all actives have a fitted effect of over 30% in size. Conditions: CellTiter-Fluor fluorescence, 17 h; series mostly up to 92.4 µM. In short, it runs like this: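 HepG2, WT, 2,000 cells/well; 5 hr pre-incubation 37 C/5% CO2; compound pin-transferred from DMSO; 16 hr exposure; CellTiter-Fluor, 1 hr; fluorescence read.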

A number with no mark means an inactive call. Results filed as inconclusive are left out. Activity calls are given as the source filed them. Unless noted, calls follow the shape of the dose curve; as a rule, active = well fitted curve in the direction sought with a large enough effect in the repeat runs; inconclusive = weak or mixed curves; inactive = no such curve, though single readings can be large; an effect the other way counts as inactive or inconclusive.

Acetylcholinesterase (Homo sapiens), sequence (P22303 whole entry, looked up): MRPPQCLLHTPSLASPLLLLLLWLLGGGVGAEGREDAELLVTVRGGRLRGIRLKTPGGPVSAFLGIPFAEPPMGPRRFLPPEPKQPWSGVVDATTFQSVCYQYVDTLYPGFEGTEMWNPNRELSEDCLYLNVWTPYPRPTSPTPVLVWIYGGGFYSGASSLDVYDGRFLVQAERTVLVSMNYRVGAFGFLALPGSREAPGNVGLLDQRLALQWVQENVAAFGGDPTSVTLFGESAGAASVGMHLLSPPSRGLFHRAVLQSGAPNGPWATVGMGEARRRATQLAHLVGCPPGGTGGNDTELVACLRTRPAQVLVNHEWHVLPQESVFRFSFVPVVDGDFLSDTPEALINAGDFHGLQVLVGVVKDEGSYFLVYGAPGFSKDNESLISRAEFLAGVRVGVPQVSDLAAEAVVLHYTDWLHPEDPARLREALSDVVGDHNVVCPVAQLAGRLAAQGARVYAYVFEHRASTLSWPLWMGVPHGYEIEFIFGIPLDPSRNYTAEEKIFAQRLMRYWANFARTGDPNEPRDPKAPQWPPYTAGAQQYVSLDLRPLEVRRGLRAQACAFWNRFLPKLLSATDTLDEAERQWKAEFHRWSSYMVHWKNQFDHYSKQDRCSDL
Thyrotropin-releasing hormone receptor (Homo sapiens), sequence (P34981 whole entry, looked up): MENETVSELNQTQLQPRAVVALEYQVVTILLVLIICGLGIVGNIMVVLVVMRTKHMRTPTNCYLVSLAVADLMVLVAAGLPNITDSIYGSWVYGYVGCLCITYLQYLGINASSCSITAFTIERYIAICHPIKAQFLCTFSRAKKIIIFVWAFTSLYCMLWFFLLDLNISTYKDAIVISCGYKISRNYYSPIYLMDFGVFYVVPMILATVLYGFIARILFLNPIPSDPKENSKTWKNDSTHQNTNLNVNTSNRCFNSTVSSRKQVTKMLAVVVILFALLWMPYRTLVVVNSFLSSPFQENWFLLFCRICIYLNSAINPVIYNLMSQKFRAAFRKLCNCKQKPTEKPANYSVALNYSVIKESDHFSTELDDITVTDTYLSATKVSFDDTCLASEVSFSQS
Progesterone receptor (Homo sapiens), sequence (P06401 whole entry, looked up): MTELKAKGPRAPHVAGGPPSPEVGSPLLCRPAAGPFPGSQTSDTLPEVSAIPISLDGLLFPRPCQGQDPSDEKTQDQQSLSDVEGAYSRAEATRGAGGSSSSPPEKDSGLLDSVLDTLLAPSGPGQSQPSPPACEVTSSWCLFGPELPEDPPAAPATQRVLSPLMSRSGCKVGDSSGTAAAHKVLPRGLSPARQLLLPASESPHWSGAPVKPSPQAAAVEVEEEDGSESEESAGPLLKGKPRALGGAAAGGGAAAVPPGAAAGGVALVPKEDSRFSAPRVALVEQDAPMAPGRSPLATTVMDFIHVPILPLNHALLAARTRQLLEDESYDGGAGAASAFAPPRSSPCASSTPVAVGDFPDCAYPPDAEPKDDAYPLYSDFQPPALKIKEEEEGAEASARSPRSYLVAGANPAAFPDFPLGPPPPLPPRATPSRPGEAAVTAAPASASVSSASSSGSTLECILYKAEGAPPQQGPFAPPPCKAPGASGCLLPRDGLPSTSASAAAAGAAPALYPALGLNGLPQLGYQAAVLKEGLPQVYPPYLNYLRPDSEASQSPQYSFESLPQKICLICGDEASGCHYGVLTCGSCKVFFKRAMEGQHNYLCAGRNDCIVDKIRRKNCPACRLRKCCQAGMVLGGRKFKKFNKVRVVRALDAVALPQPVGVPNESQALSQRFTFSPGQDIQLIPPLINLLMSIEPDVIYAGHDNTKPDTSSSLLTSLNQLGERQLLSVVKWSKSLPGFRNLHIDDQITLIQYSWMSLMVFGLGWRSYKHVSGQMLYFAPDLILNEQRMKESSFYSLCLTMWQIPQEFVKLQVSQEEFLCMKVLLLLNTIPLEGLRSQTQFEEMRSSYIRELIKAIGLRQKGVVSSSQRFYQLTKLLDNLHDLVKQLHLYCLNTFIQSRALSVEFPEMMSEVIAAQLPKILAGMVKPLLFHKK
Nuclear receptor subfamily 1 group I member 2 (Homo sapiens), sequence (O75469 whole entry, looked up): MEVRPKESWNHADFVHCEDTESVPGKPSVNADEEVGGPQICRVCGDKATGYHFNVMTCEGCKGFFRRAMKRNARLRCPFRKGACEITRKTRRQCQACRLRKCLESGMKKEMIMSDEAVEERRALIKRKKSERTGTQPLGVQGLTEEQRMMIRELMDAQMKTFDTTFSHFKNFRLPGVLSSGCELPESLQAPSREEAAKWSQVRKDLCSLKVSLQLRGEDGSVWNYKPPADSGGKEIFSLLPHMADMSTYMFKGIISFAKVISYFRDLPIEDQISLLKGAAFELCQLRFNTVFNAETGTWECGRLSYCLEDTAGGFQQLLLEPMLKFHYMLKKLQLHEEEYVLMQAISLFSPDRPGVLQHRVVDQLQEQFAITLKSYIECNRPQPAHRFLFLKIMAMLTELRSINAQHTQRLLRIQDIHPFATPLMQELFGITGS

For `OC(c1ccc(F)cc1)(c1cncnc1)c1ccccc1Cl` (stereo unspecified), the Potency entry in [1], in assay [3], in [4], in assay [5], in [10] and in [11] was “inactive” throughout. For the same molecule, the Potency entry in [12], in assay [13], in assay [15] and in assay [16] was “inactive” in each case. Moreover, the Potency in assay [2] is 48.6 µM (active); in assay [14], 30.6 µM (active). Moreover, the call in [6], in assay [7], in [8] and in assay [9] was inactive.
Take `COP(=S)(OC)Oc1ccc(S(N)(=O)=O)cc1`: the Potency entry in assay [1], in [2], in assay [3], in assay [4], in assay [5] and in assay [10] was “inactive” throughout. Besides, the Potency entry in [11], in [12], in assay [13], in assay [17], in assay [14] and in assay [15] was “inactive” throughout. The Potency result in assay [16] is “inactive”. Further, the result in [6], in assay [7], in assay [8] and in [9] was inactive.
`Cc1ccccc1CO[C@@H]1C[C@@]2(C(C)C)CC[C@]1(C)O2`: the Potency result in assay [1], in [2], in assay [3], in [4], in [5] and in [10] was “inactive” each time. The Potency result in assay [11], in assay [12], in assay [13], in assay [17], in [14] and in assay [15] was “inactive” in each case. The molecule was classed as inactive in [6], in assay [7], in assay [8] and in assay [9].
With `CNC(=O)O/N=C(\C)SC`, the Potency result in [1], in assay [2], in assay [3], in assay [4], in assay [5] and in [10] was “inactive” each time. The Potency entry in assay [11], in assay [12], in [13], in assay [17] and in [14] was “inactive” each time. Further, the molecule was classed as inactive in assay [6], in [7], in assay [8] and in assay [9]. Further, the Potency in assay [15] was 1.59 µM (active); in assay [16], 2.83 µM (active).

The values above are taken from PubChem BioAssay (Tox21).
